Reference: the supplement of paper PMC12669032

Each molecule was assayed on Akkermansia muciniphila (assay: growth AUC relative to DMSO control (median of replicates) (fraction); higher = more growth (less inhibition), active = hit call of the paper). Conditions: 20 µM; 24 h;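 active = AUC reduced over 20% with Padj below 0.05 in at least 2 of 3 replicates; inactive = otherwise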.
How it was run: (§1)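 Starting at OD600 0.05, gut bacterial monocultures in mGAM were grown anaerobically at 37 °C with 20 µM compound (1% DMSO) under pierced gas-permeable seals. OD600 was read every hour for 24 h, and the lowest OD of each curve was set to 0. Area under the growth curve was normalised to the plate median of solvent-only wells, or to row and column medians on the industrial chemical plate, and the median of three biological replicates grown on separate days is given.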
`CCCSC(=O)N(CCC)CCC` was tested, and the “growth AUC” value was 0.868 (inactive). For `CCOP(=S)(OCC)SCCSCC`, the “growth AUC” value was 0.992 (inactive). With `Nc1c(Cl)c(Cl)c(Cl)c(Cl)c1Cl` the “growth AUC” value was 0.856 (inactive). With `N#Cc1c(Cl)cccc1Cl` the “growth AUC” value was 0.866 (inactive). `CC(CCl)OP(=O)(OC(C)CCl)OC(C)CCl` (mixture of isomers) was tested, and the “growth AUC” value was 1.14 (inactive). `CNC(=O)/C(=N/OC)c1ccccc1Oc1ccccc1` was tested, and the “growth AUC” value was 0.883 (inactive). With `Clc1c(Cl)c(Cl)c(Cl)c(Cl)c1Cl` the “growth AUC” value was 0.994 (inactive). In the case of `C#CC(C)(C)NC(=O)c1cc(Cl)cc(Cl)c1`, the “growth AUC” value is reported as 1.06 (inactive). With `CNC(=O)Oc1cc(C)c(SC)c(C)c1` the “growth AUC” value was 1.07 (inactive). For `C[N+](C)(C)CCCl.[Cl-]`, the “growth AUC” value was 1.06 (inactive). `CC(C)(C)c1cc([N+](=O)[O-])cc([N+](=O)[O-])c1O` was tested, and the “growth AUC” value was 0.623 (inactive). In the case of `CCOP(=S)(OCC)SCSc1ccc(Cl)cc1`, the “growth AUC” value is reported as 1.04 (inactive). In the case of `O=S(=O)(c1ccc(Cl)cc1)c1cc(Cl)c(Cl)cc1Cl`, the “growth AUC” value is reported as 1.07 (inactive). With `CCOCCN(C(=O)CCl)C(=C(C)C)c1ccccc1` the “growth AUC” value was 0.903 (inactive). For `CC(C)(O)C(Cl)(Cl)Cl.CC(C)(O)C(Cl)(Cl)Cl.O`, the “growth AUC” value was 1.08 (inactive). With `Nc1cnn(-c2ccccc2)c(=O)c1Cl` the “growth AUC” value was 0.895 (inactive). In the case of `CC(C)=CC1C(C(=O)OCN2C(=O)C3=C(CCCC3)C2=O)C1(C)C` (stereo not drawn), the “growth AUC” value is reported as 0.932 (inactive). `O=P(OCCCl)(OCCCl)OCCCl` was tested, and the “growth AUC” value was 0.628 (active). With `COCc1c(F)c(F)c(COC(=O)[C@@H]2[C@@H](C=C(Cl)Cl)C2(C)C)c(F)c1F` the “growth AUC” value was 1.07 (inactive). For `ClC1C(Cl)C(Cl)C(Cl)C(Cl)C1Cl` (mixture of isomers), the “growth AUC” value was 0.921 (inactive). With `O=C(O)C1(O)c2ccccc2-c2ccc(Cl)cc21` (stereo not drawn) the “growth AUC” value was 0.865 (inactive). For `CCC(CC)Nc1c([N+](=O)[O-])cc(C)c(C)c1[N+](=O)[O-]`, the “growth AUC” value was 1.03 (inactive). For `CC(C)(C)c1ccc(CCOc2ncnc3ccccc23)cc1`, the “growth AUC” value was 1.16 (inactive). `CCC(C)(NC(=O)c1cc(Cl)c(C)c(Cl)c1)C(=O)CCl` (stereo not drawn) was tested, and the “growth AUC” value was 0.877 (inactive). For `COc1ccc(/C(=C/C(=O)N2CCOCC2)c2ccc(Cl)cc2)cc1OC`, the “growth AUC” value was 1.1 (inactive). `CNC(=O)Oc1cccc2c1OC(C)(C)C2=O` was tested, and the “growth AUC” value was 1.05 (inactive). In the case of `c1coc(-c2nc3ccccc3[nH]2)c1`, the “growth AUC” value is reported as 1.03 (inactive). With `COP(=O)(OC)SCn1c(=O)oc2cc(Cl)cnc21` the “growth AUC” value was 0.883 (inactive). In the case of `COC(=O)Nc1nc2ccccc2[nH]1`, the “growth AUC” value is reported as 0.927 (inactive). With `S=C1NCCN1` the “growth AUC” value was 1.05 (inactive). In the case of `O=c1[nH]c(Cl)c(Cl)cc1Cl`, the “growth AUC” value is reported as 0.98 (inactive). For `Cc1cccc(C)c1N`, the “growth AUC” value was 0.917 (inactive). For `COP(=O)(OC)Oc1ccc([N+](=O)[O-])cc1`, the “growth AUC” value was 1.17 (inactive). In the case of `CCOP(=S)(OCC)Oc1ccc2c(C)c(Cl)c(=O)oc2c1`, the “growth AUC” value is reported as 1.1 (inactive). `Clc1cc(Cl)c(Cl)cc1Cl` was tested, and the “growth AUC” value was 1.01 (inactive). With `CCN(CC)c1c([N+](=O)[O-])cc(C(F)(F)F)c(N)c1[N+](=O)[O-]` the “growth AUC” value was 0.987 (inactive). In the case of `C[C@@H](Oc1ccc(Oc2ccc(C(F)(F)F)cn2)cc1)C(=O)O`, the “growth AUC” value is reported as 1.08 (inactive). `CCOP(=S)(Oc1cnc(C(C)(C)C)nc1)OC(C)C` (stereo not drawn) was tested, and the “growth AUC” value was 0.912 (inactive). With `Oc1ccc(C(c2ccc(O)cc2)(C(F)(F)F)C(F)(F)F)cc1` the “growth AUC” value was 1.03 (inactive).

These molecules were tested on Bacteroides caccae in the same assay as above. Conditions: 20 µM; 24 h.
How it was run: as §1
With `CCCSC(=O)N(CCC)CCC` the “growth AUC” value was 0.991 (inactive). In the case of `CCOP(=S)(OCC)SCCSCC`, the “growth AUC” value is reported as 1.03 (inactive). In the case of `Nc1c(Cl)c(Cl)c(Cl)c(Cl)c1Cl`, the “growth AUC” value is reported as 0.897 (inactive). `N#Cc1c(Cl)cccc1Cl` was tested, and the “growth AUC” value was 1.03 (inactive). `CC(CCl)OP(=O)(OC(C)CCl)OC(C)CCl` (mixture of isomers) was tested, and the “growth AUC” value was 1 (inactive). With `CNC(=O)/C(=N/OC)c1ccccc1Oc1ccccc1` the “growth AUC” value was 1.01 (inactive). In the case of `Clc1c(Cl)c(Cl)c(Cl)c(Cl)c1Cl`, the “growth AUC” value is reported as 1.01 (inactive). In the case of `C#CC(C)(C)NC(=O)c1cc(Cl)cc(Cl)c1`, the “growth AUC” value is reported as 0.964 (inactive). With `CNC(=O)Oc1cc(C)c(SC)c(C)c1` the “growth AUC” value was 0.934 (inactive). In the case of `C[N+](C)(C)CCCl.[Cl-]`, the “growth AUC” value is reported as 1.01 (inactive). In the case of `CC(C)(C)c1cc([N+](=O)[O-])cc([N+](=O)[O-])c1O`, the “growth AUC” value is reported as 0.973 (inactive). `CCOP(=S)(OCC)SCSc1ccc(Cl)cc1` was tested, and the “growth AUC” value was 0.954 (inactive). With `O=S(=O)(c1ccc(Cl)cc1)c1cc(Cl)c(Cl)cc1Cl` the “growth AUC” value was 0.921 (inactive). For `CCOCCN(C(=O)CCl)C(=C(C)C)c1ccccc1`, the “growth AUC” value was 1.01 (inactive). In the case of `CC(C)(O)C(Cl)(Cl)Cl.CC(C)(O)C(Cl)(Cl)Cl.O`, the “growth AUC” value is reported as 1.01 (inactive). With `Nc1cnn(-c2ccccc2)c(=O)c1Cl` the “growth AUC” value was 1.01 (inactive). With `CC(C)=CC1C(C(=O)OCN2C(=O)C3=C(CCCC3)C2=O)C1(C)C` (stereo not drawn) the “growth AUC” value was 0.916 (inactive). In the case of `O=P(OCCCl)(OCCCl)OCCCl`, the “growth AUC” value is reported as 0.985 (inactive). With `COCc1c(F)c(F)c(COC(=O)[C@@H]2[C@@H](C=C(Cl)Cl)C2(C)C)c(F)c1F` the “growth AUC” value was 0.953 (inactive). For `ClC1C(Cl)C(Cl)C(Cl)C(Cl)C1Cl` (mixture of isomers), the “growth AUC” value was 0.981 (inactive). `O=C(O)C1(O)c2ccccc2-c2ccc(Cl)cc21` (stereo not drawn) was tested, and the “growth AUC” value was 0.979 (inactive). For `CCC(CC)Nc1c([N+](=O)[O-])cc(C)c(C)c1[N+](=O)[O-]`, the “growth AUC” value was 0.888 (inactive). With `CC(C)(C)c1ccc(CCOc2ncnc3ccccc23)cc1` the “growth AUC” value was 0.952 (inactive). `CCC(C)(NC(=O)c1cc(Cl)c(C)c(Cl)c1)C(=O)CCl` (stereo not drawn) was tested, and the “growth AUC” value was 0.949 (inactive). For `COc1ccc(/C(=C/C(=O)N2CCOCC2)c2ccc(Cl)cc2)cc1OC`, the “growth AUC” value was 0.962 (inactive). For `CNC(=O)Oc1cccc2c1OC(C)(C)C2=O`, the “growth AUC” value was 1.03 (inactive). For `c1coc(-c2nc3ccccc3[nH]2)c1`, the “growth AUC” value was 0.937 (inactive). `COP(=O)(OC)SCn1c(=O)oc2cc(Cl)cnc21` was tested, and the “growth AUC” value was 1.02 (inactive). In the case of `COC(=O)Nc1nc2ccccc2[nH]1`, the “growth AUC” value is reported as 1.01 (inactive). `S=C1NCCN1` was tested, and the “growth AUC” value was 0.998 (inactive). In the case of `O=c1[nH]c(Cl)c(Cl)cc1Cl`, the “growth AUC” value is reported as 1.04 (inactive). With `Cc1cccc(C)c1N` the “growth AUC” value was 1.04 (inactive). `COP(=O)(OC)Oc1ccc([N+](=O)[O-])cc1` was tested, and the “growth AUC” value was 0.989 (inactive). `CCOP(=S)(OCC)Oc1ccc2c(C)c(Cl)c(=O)oc2c1` was tested, and the “growth AUC” value was 0.952 (inactive). For `Clc1cc(Cl)c(Cl)cc1Cl`, the “growth AUC” value was 0.997 (inactive). For `CCN(CC)c1c([N+](=O)[O-])cc(C(F)(F)F)c(N)c1[N+](=O)[O-]`, the “growth AUC” value was 0.94 (inactive). With `C[C@@H](Oc1ccc(Oc2ccc(C(F)(F)F)cn2)cc1)C(=O)O` the “growth AUC” value was 1.04 (inactive). With `CCOP(=S)(Oc1cnc(C(C)(C)C)nc1)OC(C)C` (stereo not drawn) the “growth AUC” value was 0.973 (inactive). In the case of `Oc1ccc(C(c2ccc(O)cc2)(C(F)(F)F)C(F)(F)F)cc1`, the “growth AUC” value is reported as 0.63 (active).
